# A selection: hits, their analogues and other compounds. The true share with any hit is near 2.2%.
# Nrf2 activator – activators of Nrf2 (ARE) signaling; AREc32 ARE-luciferase reporter (MCF7-derived line), luminescence, 24 h; Potency, µM (titrated, usually from 46.1 µM), for inactives: at the highest dose activation, actives largely listed as activators; 410,000 tested, 0.31% active; AID 624171; further: % of control where 0% means no effect; nearly all actives have a fitted effect of over 65% in size
#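 Reporter line AREc32 (ARE-Fluc), seeded overnight in OPTI-MEM with 5% FBS; compound pin-transferred, 24 hr at 37 deg C, 5% CO2; luminescent read-out.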
# Pin1 inhibitor – inhibitors of human Pin1. 390,000 tested, 0.009% active. Q13526. AID 504891. Potency, µM (highest dose often 115 µM), for inactives: at the highest dose activity, negative = inhibition, actives largely listed as inhibitors. Pin1 FP peptide displacement, HiFluor488, 10 min; active means well fitted inhibition curve with a large enough effect in the polarisation, with a control signal flat, not every such curve was filed as active; inconclusive means small, poorly fitted or top-dose-only effect, or effect the other way, or a change in a side signal; inactive means no such curve, though single readings can be large or run the other way; the % refers to the polarisation; further: on the % scale 0 is the no-effect control and ±100 the full control effect
# Target sequence (Q13526 whole entry, looked up): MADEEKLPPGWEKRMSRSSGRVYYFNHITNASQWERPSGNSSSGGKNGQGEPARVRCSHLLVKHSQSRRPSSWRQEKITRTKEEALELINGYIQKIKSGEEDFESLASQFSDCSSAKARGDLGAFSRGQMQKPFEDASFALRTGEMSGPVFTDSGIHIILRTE
# Nrf2 inh – Nrf2 pathway inhibition; 360,000 tested, 2.1% active; A549 ARE-Fluc reporter, luciferase luminescence, 18-24 h; Potency, µM (series often up to 46 µM), for inactives: top-dose activity change, negative = inhibition, usual class: inhibitors; further: on the % scale 0 is the no-effect control and ±100 the full control effect; nearly all actives have a fitted effect of over 60% in size
#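 A549 ARE_Fluc cells, 5000/well, 5% FBS OPTI-MEM; compounds in dose-response, 18-24 h at 37 °C/5% CO2; CellTiter-Fluor viability read (Ex 405/Em 525), then BugLite luciferase luminescence = Nrf2 activity.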
# A549 tox-1 – A549 cytotoxicity, counter-screen for Nrf2 inhibitors. 390,000 tested, 0.16% active. Potency, µM (top dose mostly 46 µM), inactives show at the top dose activity change, negative = cytotoxicity, most hits filed as inhibitors. A549 ARE-Fluc cells, CellTiter-Fluor viability, 18-24 h. AID 504648; further: on the % scale 0 is the no-effect control and ±100 the full control effect
#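 A549 ARE_Fluc cells in 5% FBS OPTI-MEM were exposed to compounds in concentration-response for 18-24 h at 37 deg C. Viability was read by CellTiter-Fluor fluorescence (Ex 405/Em 525) after 30 min, before the luciferase read.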
# FLuc enzyme inh – blocks purified firefly luciferase in Nrf2 counterscreen; purified firefly luciferase, luminescence inhibition; Potency, µM (doses to about 57.5 µM), for inactives: at the highest dose activity change, negative = inhibition, most hits filed as inhibitors; AID 720522; 1,400 tested, 4% active; shares compounds with Nrf2 inh; further: on the % scale 0 is the no-effect control and ±100 the full control effect; nearly all actives have a fitted effect of over 65% in size
# Target sequence (P08659 whole entry, looked up): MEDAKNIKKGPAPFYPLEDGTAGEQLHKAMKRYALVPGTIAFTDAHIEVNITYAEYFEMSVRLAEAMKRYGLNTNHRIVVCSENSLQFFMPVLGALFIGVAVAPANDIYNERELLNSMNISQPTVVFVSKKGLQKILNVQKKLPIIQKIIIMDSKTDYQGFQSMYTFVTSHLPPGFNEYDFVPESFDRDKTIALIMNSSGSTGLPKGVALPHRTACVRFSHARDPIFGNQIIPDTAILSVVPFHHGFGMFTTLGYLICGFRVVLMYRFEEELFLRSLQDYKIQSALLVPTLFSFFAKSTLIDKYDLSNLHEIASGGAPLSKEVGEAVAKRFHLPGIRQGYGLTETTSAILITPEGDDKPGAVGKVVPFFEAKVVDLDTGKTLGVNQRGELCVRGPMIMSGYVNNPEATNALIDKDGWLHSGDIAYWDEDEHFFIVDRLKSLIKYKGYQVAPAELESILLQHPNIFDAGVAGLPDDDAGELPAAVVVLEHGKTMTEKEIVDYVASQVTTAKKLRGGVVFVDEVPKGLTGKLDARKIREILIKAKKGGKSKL
# A549 tox-2 – toxic to A549 ARE-Fluc cells in Nrf2 counterscreen; shares compounds with Nrf2 inh; A549 ARE-Fluc cells, cytotoxicity counterscreen; Potency, µM (top dose mostly 46.1 µM), without a hit: at the top dose activity change, negative = cytotoxicity, hits mostly inhibitors; 1,400 tested, 2% active; AID 720523;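 further: cells exposed to compounds for 18 to 24 hours; on the % scale 0 is the no-effect control and ±100 the full control effect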
# Nrf2 ARE inh – reduces Nrf2 ARE reporter signal in A549 cells; shares compounds with Nrf2 inh; A549 ARE-firefly luciferase reporter, luminescence; Potency, µM (highest dose often 46.1 µM), for inactives: top-dose activity change, negative = inhibition, hits mostly inhibitors; 1,400 tested, 74% active; AID 720524; further: on the % scale 0 is the no-effect control and ±100 the full control effect; nearly all actives have a fitted effect of over 65% in size
# * marks the source's active call; other numbers are inactive results; ? = inconclusive; . = not tested or not shown; [ ] = dose if it differs, or a comment. Unless noted, the call rests on the fitted dose curve; in most records, active means well fitted curve in the direction sought with a large enough effect; inconclusive means small, poorly fitted or top-dose-only effect, or another doubt; inactive means no such curve, though single readings can be large; an effect the other way counts as inactive or inconclusive. Potency means the concentration at half of the fitted maximal effect.
SMILES,Nrf2 activator,Pin1 inhibitor,Nrf2 inh,A549 tox-1,FLuc enzyme inh,A549 tox-2,Nrf2 ARE inh
COc1cccc(CNC(=O)Cn2nc(C)c3c(C)n(-c4ccc(C)cc4)nc3c2=O)c1OC,0%,-3%,-12%,4%,.,.,.
NCCCN(Cc1ccc(Cl)c(Cl)c1)c1ccc(Br)cn1,.,2%,10%,2%,.,.,.
c1ccc(OCCn2c(COc3ccccc3)nc3ccccc32)cc1,4%,12%,4%[9.27 µM],1%,.,.,.
CCNC(=O)COC(=O)c1cc(-c2ccc(OC)cc2)nc2ccccc12,-1%,-2%,-13%,-13%[1.84 µM],.,.,.
COc1ccc(CNc2nc3c(-c4ccc(C)cc4)nnn3c3ccccc23)cc1,9%,1%,?,4%,.,.,.
CC(=O)C1(O)Cc2c(O)c3c(c(O)c2C(OC2CC(N)C(O)C(C)O2)C1)C(=O)c1c(O)cccc1C3=O (stereo not drawn),.,.,.,.,-28%,?,0.46µM*
Nc1nc(CSC(=S)N2CCOCC2)nc(Nc2ccccc2)n1,12%,-3%,?,8%,.,.,.
CCOC(=O)c1c(NC(=O)CC2SC(N)=NC2=O)sc2c1CCCC2 (stereo not drawn),3%,-1%,1.6µM*,-24%,-1%,-1%,?
CCC[C@H]1NC(=O)[C@H](C)N(C)C(=O)C(C)(C)C(=O)C(C)NC(=O)[C@H](Cc2ccc(OC)cc2)N(C)C(=O)[C@H](C(C)C)N(C)C(=O)CNC(=O)[C@H](CC(C)C)N(C)C(=O)CNC(=O)[C@H]([C@@H](C)CC)OC(=O)[C@H]1C (stereo partly drawn),-2%,1%,1µM*,1.5µM*,3%,?,1.8µM*
CCOC(=O)c1ccc(N2C(=O)c3[nH]nc(-c4ccccc4)c3C2c2cccs2)cc1 (stereo not drawn),-3%,34%,?,?,.,.,.
COc1ccc(/C=C/c2ccccn2)cc1,.,.,.,.,-2%,-30%,2.3µM*
O=C(CCCc1nc(-c2ccccc2Cl)no1)NC1CCCC1,0%,-6%,1.2µM*,-5%,?,0%,4.6µM*
CC(=O)OCC(=O)C1(O)CCC2C3CCC4=CC(=O)CCC4(C)C3(Cl)C(O)CC21C (stereo not drawn),1%,-9%,1.2µM*,-2%,0%,-12%,0.52µM*
O=C(c1cc(Br)ccc1O)N(Cc1ccco1)Cc1cccs1,.,1%,10%,0%,.,.,.
CCCCN(Cc1cc2cc(C)ccc2[nH]c1=O)C(=O)c1cccc(Cl)c1,1%,4%,14%,9%,.,.,.
Cc1ccc(-n2nnnc2-c2cnc3ccc(Cl)cc3c2-c2ccccc2)cc1,-1%,-3%,?,-26%,.,.,.
COc1ccc(C)cc1NC(=O)CSc1ccc(-c2ccccn2)nn1,6%,-1%,3.7µM*,2%,?,-12%,18µM*
COc1cccc(NC(=O)/C(C#N)=C\c2cn(Cc3ccc(Cl)cc3)c3ccccc23)c1,0%,?,?,-21%,.,.,.
CCOc1ccccc1-c1nnc2n1N=C(c1cc(OC)ccc1OC)CS2,.,-3%,-8%,2%,.,.,.
Cc1oc(-c2ccc(Cl)cc2)nc1CN1CCCC(C(=O)N2CCN(C(=O)c3ccco3)CC2)C1 (stereo not drawn),1%,6%,3.3µM*,17%,0%,-15%,6.5µM*
CN(c1ccccc1)c1ccc(CNc2nn3c(=O)c4ccccc4nc3s2)cc1,.,-1%,.,.,.,.,.
CCCCCCCCCCOC(=O)Cn1c(COc2ccccc2C)[n+](C)c2ccccc21,-3%,8%,?,?,.,.,.
NS(=O)(=O)c1ccc(CCNc2ncnc3sccc23)cc1,0%,8%,1.6µM*,-25%,-1%,2%,?
Cn1cc(S(=O)(=O)N2CCc3ccccc32)cc1C(=O)NC(C)(C)C,-1%,-4%,2.1µM*,-12%,3%,-7%,4.6µM*
Cc1cc(C(=O)COC(=O)c2ccc(N)c([N+](=O)[O-])c2)c(C)n1-c1ccc2c(c1)OCO2,6%,0%,5.8µM*,-11%,-6%,-4%,?
SMILES,Nrf2 activator,Pin1 inhibitor,Nrf2 inh,A549 tox-1,FLuc enzyme inh,A549 tox-2,Nrf2 ARE inh
O=C1CC(c2ccccc2)CC(O)=C1C=Nc1ccccc1 (stereo not drawn),5%,0%,-25%,-3%,.,.,.
O=c1[nH]c(=O)n(C2OC(CO)C(O)C2O)cc1F (stereo not drawn),0%,-2%,?,?,2%,?,0.15µM*
COc1ccc(C)cc1NS(=O)(=O)c1ccc(NC(=O)CN(c2cc([N+](=O)[O-])ccc2C)S(C)(=O)=O)cc1,5%,1%,?,-15%,.,.,.
CCCCOc1cccc(C(=O)Nc2ccc3oc(-c4cccnc4)nc3c2)c1,-1%,4%,6.5µM*,-11%,-16%,-1%,7.3µM*
Cc1nc(NC(=O)c2ccccc2)sc1-c1csc(NCCc2ccccc2)n1,3%,50%,?,-15%,.,.,.
CC(=O)c1cn(CCOc2ccccc2C)c2ccccc12,3%,1%,4.6µM*,1%,-2%,5%,6.5µM*
CCOc1ccc(Nc2nc3c(S(=O)(=O)c4ccc(C(C)C)cc4)nnn3c3ccsc23)cc1,0%,-3%,17%,7%,.,.,.
N=c1ccn(Cc2c(Cl)cccc2Cl)cc1,-1%,5%,5.2µM*,-5%,2%,-3%,4.1µM*
Cn1nc(C(C)(C)C)cc1C(=O)NCc1cc(F)cc2c1OCOC2,0%,?,?,-2%,-1%,-9%,3.7µM*
O=C(O)CCSc1nnc(-c2ccc(Cl)cc2Cl)o1,-4%,-1%,0.058µM*,-4%,3µM*,0%,0.18µM*
O=C1N=C(N2CCC(Cc3ccccc3)CC2)S/C1=C/c1cn[nH]c1-c1ccccc1,0%,3%,?,-15%,-1%,-6%,?
CCc1ccc(NC(=O)C2CCN(S(=O)(=O)c3cccs3)CC2)cc1,5%,8%,3.7µM*,-26%,-4%,-8%,9.2µM*
Cc1nn(C)c(C)c1NC(=O)COc1ccc(Cl)cc1Br,0%,-8%,8.2µM*,-12%,-10%,-7%,7.3µM*
CCOc1cc(/C=C(\C#N)C(=O)Nc2ccccc2C(=O)O)ccc1OC(=O)c1ccc(C)cc1,5%,0%,2.1µM*,-2%,?,-1%,4.6µM*
Cc1ccc(C)c(Nc2nc3nonc3nc2N2CCOCC2)c1,0%,-5%,12%,1%,.,.,.

# Screens (PubChem)
